The source made the active and inactive calls. How the source made its calls: active means hit-call score of the fitted dose curve at least 0.9, where 1 is the maximum; inactive means score below 0.9.
How the values were obtained:
Details in all cases: mRNA level, 48 h; actives raise or lower the signal
[1] = read-out: Ezrin (EZR), EZR (gene 7430); experiment: LTEA_HepaRG_EZR: Life Technologies and Expression Analysis (LTEA) Assay for Ezrin (EZR) using HepaRG (AID 2283491)
Outline: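 HepaRG, 48 h chemical exposure, 8-pt half-log series from 100 uM, 0.5% DMSO vehicle, duplicates. Read-out: EZR mRNA by TaqMan qRT-PCR (Fluidigm array), housekeeping-normalized; bidirectional curve fit vs DMSO baseline.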

[2] = read-out: Cytochrome P450 3A7 (Homo sapiens) (UniProt P24462); experiment: LTEA_HepaRG_CYP3A7: Life Technologies and Expression Analysis (LTEA) Assay for CYP3A7 using HepaRG (AID 2283492)
Outline: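 CYP3A7 transcript levels were read by TaqMan qRT-PCR on Fluidigm arrays after 48 h chemical exposure of human HepaRG cells, with housekeeping-gene normalisation. Eight half-log concentrations up to 100 uM in 0.5% DMSO were tested in duplicate.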

[3] = read-out: CYP3A5 (gene 1577); experiment: LTEA_HepaRG_CYP3A5: Life Technologies and Expression Analysis (LTEA) Assay for CYP3A5 using HepaRG (AID 2283493)
Outline: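 HepaRG cells, plated 48 h then in serum-free induction medium, dosed in duplicate for 48 h with eight half-log concentrations up to 100 uM in 0.5% DMSO. Gene mRNA by Fluidigm TaqMan qRT-PCR, normalized to ACTB, GAPDH, POLR2A.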

[4] = read-out: Fatty Acid-Binding Protein 1 (FABP1), FABP1 (gene 2168); experiment: LTEA_HepaRG_FABP1: Life Technologies and Expression Analysis (LTEA) Assay for Fatty Acid-Binding Protein 1 (FABP1) using HepaRG (AID 2283494)
Outline: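 HepaRG, 48 h post-plating switched to serum-free induction medium, then dosed 48 h (duplicate, 8 pts, ≤100 uM, 0.5% DMSO). RNA → Fluidigm TaqMan qRT-PCR, FABP1 normed to ACTB/GAPDH/POLR2A. Bidirectional curve fit vs DMSO.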

[5] = read-out: Cytochrome P450 4A22 (Homo sapiens) (UniProt Q5TCH4); experiment: LTEA_HepaRG_CYP4A22: Life Technologies and Expression Analysis (LTEA) Assay for Cytochrome P450 4A22 (CYP4A22) using HepaRG (AID 2283495)
Outline: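 HepaRG, 48 h post-plating -> serum-free induction medium; dosed 48 h, duplicate, 8 conc. (100 uM top, half-log), 0.5% DMSO. Readout: CYP4A22 mRNA by qRT-PCR, ACTB/GAPDH/POLR2A normalization; gain/loss fit relative to DMSO.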

[6] = read-out: Cytochrome P450 7A1 (Homo sapiens) (UniProt P22680); experiment: LTEA_HepaRG_CYP7A1: Life Technologies and Expression Analysis (LTEA) Assay for Cytochrome P450 7A1 (CYP7A1) using HepaRG (AID 2283496)
Outline: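 HepaRG cells plated 48 h, then switched to serum-free induction medium and exposed in duplicate for 48 h to 8-point half-log series from 100 uM in 0.5% DMSO. CYP7A1 mRNA by qRT-PCR (TaqMan), normalized to ACTB/GAPDH/POLR2A; bidirectional fit versus DMSO.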

[7] = read-out: Glutathione S-Transferase (GSTA2), GSTA2 (gene 2939); experiment: LTEA_HepaRG_GSTA2: Life Technologies and Expression Analysis (LTEA) Assay for Glutathione S-Transferase (GSTA2) using HepaRG (AID 2283497)
Outline: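 HepaRG, 48 h dosing, 8-pt half-log CRC from 100 uM, 0.5% DMSO vehicle, n=2; RNA → Fluidigm TaqMan qRT-PCR; GSTA2 vs ACTB/GAPDH/POLR2A; gain/loss fit vs DMSO.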

[8] = read-out: Glutamate-cysteine ligase catalytic (GCLC), GCLC (gene 2729); experiment: LTEA_HepaRG_GCLC: Life Technologies and Expression Analysis (LTEA) Assay for Glutamate-cysteine ligase catalytic (GCLC) using HepaRG (AID 2283498)
Outline: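 Read-out is GCLC transcript level by Fluidigm-based TaqMan qRT-PCR, normalized to three housekeeping genes and fitted in both directions relative to 0.5% DMSO. Human HepaRG cells received chemicals for 48 h, up to 100 uM.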

[9] = read-out: growth arrest and DNA damage 45 (GADD45G), GADD45G (gene 10912); experiment: LTEA_HepaRG_GADD45G: Life Technologies and Expression Analysis (LTEA) Assay for growth arrest and DNA damage 45 (GADD45G) using HepaRG (AID 2283499)
Outline: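 HepaRG, 48 h exposure, top 100 uM, half-log 8-point series, 0.5% DMSO vehicle, duplicates. Readout: GADD45G transcript by qRT-PCR (Fluidigm array), housekeeping-normalised (ACTB/GAPDH/POLR2A). Bidirectional curve fit vs DMSO baseline.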

[10] = read-out: Glutathione S-transferase M3 (GSTM3), GSTM3 (gene 2947); experiment: LTEA_HepaRG_GSTM3: Life Technologies and Expression Analysis (LTEA) Assay for Glutathione S-transferase M3 (GSTM3) using HepaRG (AID 2283501)
Outline: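 qRT-PCR read-out of GSTM3 transcript, normalized to three housekeeping genes, from human HepaRG cells after 48 h chemical exposure. Eight-point half-log series, top 100 uM, 0.5% DMSO vehicle; gain or loss fitted relative to DMSO baseline.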

[11] = read-out: Heat shock 70 kDa protein 1 (HSPA1A), gene 3303; experiment: LTEA_HepaRG_HSPA1A: Life Technologies and Expression Analysis (LTEA) Assay for Heat shock 70 kDa protein 1 (HSPA1A) using HepaRG (AID 2283502)
Outline: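 Human HepaRG cells in serum-free induction medium were exposed in duplicate for 48 h to 8 half-log concentrations, highest 100 uM, in 0.5% DMSO. HSPA1A mRNA read by TaqMan qRT-PCR, normalized to ACTB, GAPDH, POLR2A, fitted bidirectionally against DMSO.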

[12] = read-out: Hypoxia-inducible factor 1-alpha (Homo sapiens) (UniProt Q16665); experiment: LTEA_HepaRG_HIF1A: Life Technologies and Expression Analysis (LTEA) Assay for Hypoxia-inducible factor 1 (HIF1A) Trancription factor using HepaRG (AID 2283503)
Outline: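 Differentiated HepaRG cells in serum-free induction medium exposed 48 h, in duplicate, to 8-point half-log series from 100 uM in 0.5% DMSO. HIF1A mRNA measured by TaqMan qRT-PCR, normalized to ACTB/GAPDH/POLR2A, fitted bidirectionally versus DMSO.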

[13] = read-out: 3-Hydroxy-3-Methylglutaryl-CoA Synthase 2 (HMGCS2), HMGCS2 (gene 3158); experiment: LTEA_HepaRG_HMGCS2: Life Technologies and Expression Analysis (LTEA) Assay for 3-Hydroxy-3-Methylglutaryl-CoA Synthase 2 (HMGCS2) using HepaRG (AID 2283504)
Outline: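 qRT-PCR read-out of HMGCS2 transcript, normalised to three housekeeping genes, in HepaRG cells after 48 h chemical exposure. Eight-point curves from 100 uM, half-log dilutions, 0.5% DMSO vehicle; gain or loss fitted relative to DMSO baseline.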

[14] = read-out: HGF (gene 3082); experiment: LTEA_HepaRG_HGF: Life Technologies and Expression Analysis (LTEA) Assay for Hepatocyte Growth Facto (HGF) using HepaRG (AID 2283505)
Outline: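 HepaRG, 48 h dosing, 8-pt half-log series from 100 uM in 0.5% DMSO, duplicates. Readout: TaqMan qRT-PCR of HGF mRNA, housekeeping-normalized; bidirectional curve fit vs DMSO baseline.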

[15] = read-out: Insulin Like Growth Factor 1 (IGF1), IGF1 (gene 3479); experiment: LTEA_HepaRG_IGF1: Life Technologies and Expression Analysis (LTEA) Assay for Insulin Like Growth Factor 1 (IGF1) using HepaRG (AID 2283506)
Outline: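 Differentiated HepaRG cells in serum-free induction medium, exposed 48 h in duplicate to 8 half-log concentrations up to 100 uM in 0.5% DMSO. IGF1 mRNA by Fluidigm qRT-PCR, normalised to ACTB, GAPDH and POLR2A.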

[16] = read-out: Intercellular Adhesion Molecule 1 (ICAM1), ICAM1 (gene 3383); experiment: LTEA_HepaRG_ICAM1: Life Technologies and Expression Analysis (LTEA) Assay for Intercellular Adhesion Molecule 1 (ICAM1) using HepaRG (AID 2283507)
Outline: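 HepaRG, 48 h exposure, 8-pt half-log series from 100 uM, 0.5% DMSO vehicle, duplicates. Readout: TaqMan qRT-PCR mRNA, housekeeping-normalized (ACTB/GAPDH/POLR2A). Bidirectional curve fit vs DMSO baseline.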

[17] = read-out: Insulin-like growth factor-binding protein 1 (IGFBP1), IGFBP1 (gene 3484); experiment: LTEA_HepaRG_IGFBP1: Life Technologies and Expression Analysis (LTEA) Assay for Insulin-like growth factor-binding protein 1 (IGFBP1) using HepaRG (AID 2283508)
Outline: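 qRT-PCR mRNA read-out (TaqMan, Fluidigm array), normalised to three housekeeping genes; HepaRG cells, 48 h exposure, 8-pt half-log series from 100 uM, 0.5% DMSO vehicle; bidirectional curve fit vs DMSO baseline.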

[18] = read-out: Interleukin 6 (IL6), IL6 (gene 3569); experiment: LTEA_HepaRG_IL6: Life Technologies and Expression Analysis (LTEA) Assay for Interleukin 6 (IL6) using HepaRG (AID 2283509)
Outline: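 HepaRG, ~100,000 cells/well, 48 h pre-culture; serum-free induction medium; cmpd 8-pt half-log from 100 uM, 0.5% DMSO, duplicate, 48 h. Lysis in RLT, TaqMan qRT-PCR; gain or loss vs DMSO.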

[19] = read-out: Interleukin 6 Receptor (IL6R), IL6R (gene 3570); experiment: LTEA_HepaRG_IL6R: Life Technologies and Expression Analysis (LTEA) Assay for Interleukin 6 Receptor (IL6R) using HepaRG (AID 2283510);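 on AC50: differentiated human HepaRG liver cells in serum-free induction medium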
Outline: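 Differentiated HepaRG cells, plated 48 h, then exposed in duplicate for 48 h in serum-free induction medium to 8 half-log concentrations (top 100 uM, 0.5% DMSO). IL6R mRNA measured by TaqMan qRT-PCR, normalized to ACTB/GAPDH/POLR2A; bidirectional fit vs DMSO.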

[20] = read-out: Glutamate-cysteine ligase regulatory (GCLM), GCLM (gene 2730); experiment: LTEA_HepaRG_GCLM: Life Technologies and Expression Analysis (LTEA) Assay for Glutamate-cysteine ligase regulatory (GCLM) using HepaRG (AID 2283500)
Outline: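 Differentiated HepaRG cells exposed 48 h in serum-free induction medium to eight half-log concentrations up to 100 uM (0.5% DMSO). GCLM mRNA by TaqMan qRT-PCR, normalized to ACTB, GAPDH and POLR2A; bidirectional fit versus DMSO.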

Measured: AC50

Chain of Hypoxia-inducible factor 1-alpha (Homo sapiens) (Q16665 whole entry, looked up): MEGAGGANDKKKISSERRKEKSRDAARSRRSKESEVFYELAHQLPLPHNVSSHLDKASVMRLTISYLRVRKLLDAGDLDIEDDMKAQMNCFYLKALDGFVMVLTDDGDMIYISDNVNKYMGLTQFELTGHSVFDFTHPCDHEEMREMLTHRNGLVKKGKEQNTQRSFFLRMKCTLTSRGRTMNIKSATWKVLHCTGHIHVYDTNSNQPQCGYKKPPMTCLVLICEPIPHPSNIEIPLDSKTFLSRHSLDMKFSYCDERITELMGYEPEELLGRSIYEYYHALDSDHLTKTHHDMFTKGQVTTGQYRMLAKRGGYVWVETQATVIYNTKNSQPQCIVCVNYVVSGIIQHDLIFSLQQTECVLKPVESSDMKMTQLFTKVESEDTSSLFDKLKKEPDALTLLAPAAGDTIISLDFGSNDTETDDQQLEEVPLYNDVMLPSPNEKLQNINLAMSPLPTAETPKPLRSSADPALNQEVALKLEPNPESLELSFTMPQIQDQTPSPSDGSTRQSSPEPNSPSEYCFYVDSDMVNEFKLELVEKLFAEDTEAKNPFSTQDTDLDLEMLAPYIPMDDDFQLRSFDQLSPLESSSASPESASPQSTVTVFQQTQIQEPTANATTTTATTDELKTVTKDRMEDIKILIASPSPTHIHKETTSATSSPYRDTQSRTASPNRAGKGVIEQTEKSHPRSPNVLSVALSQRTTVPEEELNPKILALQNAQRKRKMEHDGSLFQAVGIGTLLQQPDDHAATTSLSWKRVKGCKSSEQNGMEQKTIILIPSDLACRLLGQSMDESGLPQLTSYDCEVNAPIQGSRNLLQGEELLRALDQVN
Chain of Cytochrome P450 3A7 (Homo sapiens) (P24462 whole entry, looked up): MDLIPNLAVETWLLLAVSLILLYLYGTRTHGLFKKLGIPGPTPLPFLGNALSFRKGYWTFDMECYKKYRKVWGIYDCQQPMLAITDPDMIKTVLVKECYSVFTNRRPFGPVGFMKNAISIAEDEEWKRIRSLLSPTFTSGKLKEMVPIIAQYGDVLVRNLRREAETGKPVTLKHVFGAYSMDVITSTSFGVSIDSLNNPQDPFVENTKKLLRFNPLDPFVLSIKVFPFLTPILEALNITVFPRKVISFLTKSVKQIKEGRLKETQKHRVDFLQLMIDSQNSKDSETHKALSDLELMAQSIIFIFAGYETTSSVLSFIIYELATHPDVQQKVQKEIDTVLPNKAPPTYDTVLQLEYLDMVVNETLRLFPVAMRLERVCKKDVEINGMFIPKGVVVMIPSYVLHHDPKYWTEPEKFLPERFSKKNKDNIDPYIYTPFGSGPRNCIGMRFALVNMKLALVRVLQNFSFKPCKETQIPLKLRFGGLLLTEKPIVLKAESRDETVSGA

Clc1cc(Cl)c2c(c1)N=C1CCCCCN1C2
active: [2] 7.11 µM | [15] 5.03 µM | [17] 15.5 µM
not listed: [20]
inactive: all other assays above

c1ccc2n[nH]nc2c1
not listed: [2] | [5] | [19] | [20]
inactive: all other assays above

CN(C)c1ccc(C(=C2C=CC(=[N+](C)C)C=C2)c2ccc(N(C)C)cc2)cc1
inactive: [14]
active: [1] 32 µM | [3] 24.6 µM | [4] 2.76 µM | [5] 3.65 µM | [6] 4.38 µM | [7] 4.31 µM | [8] 20.1 µM | [9] 11.7 µM | [20] 95.3 µM | [10] 7.35 µM | [11] 86.5 µM | [12] 44.3 µM | [13] 3.66 µM | [15] 1.44 µM | [16] 73.1 µM | [17] 3.64 µM | [18] 6.98 µM

Oc1ccccc1
not listed: [20]
inactive: all other assays above

CC[C@@H]1C[C@H](N(Cc2cc(C(F)(F)F)cc(C(F)(F)F)c2)C(C)=O)c2cc(C(F)(F)F)ccc2N1C(=O)OC(C)C
active: [2] 0.435 µM | [4] 4.3 µM | [5] 9.62 µM | [15] 5.09 µM
not listed: [19] | [20]
inactive: all other assays above

CC(C)(c1cc(Br)c(O)c(Br)c1)c1cc(Br)c(O)c(Br)c1
active: [2] 9.73 µM | [7] 72.4 µM | [8] 78 µM | [11] 88.6 µM | [12] 74 µM | [13] 89.2 µM | [15] 77 µM | [16] 74.5 µM | [17] 69.1 µM | [18] 75.5 µM
inactive: [1] | [3] | [4] | [5] | [6] | [9] | [10] | [14]

CCCCOC(=O)c1ccc(O)cc1
not listed: [12] | [19] | [20]
inactive: all other assays above

CCCC(=O)OCCC(C)C
not listed: [20]
inactive: all other assays above

CC(=O)N1CCN(c2ccc(OC[C@H]3CO[C@](Cn4ccnc4)(c4ccc(Cl)cc4Cl)O3)cc2)CC1
active: [3] 50 µM | [4] 12.7 µM | [6] 12.9 µM | [7] 11.3 µM | [8] 65.5 µM | [20] 88.7 µM | [10] 22.7 µM | [11] 79.5 µM | [13] 12.4 µM | [15] 12.4 µM | [16] 26.6 µM | [17] 15.1 µM | [18] 31.2 µM | [19] 13.9 µM
inactive: [1] | [9]

CCCCCCCC[Si](OCC)(OCC)OCC
not listed: [20]
inactive: all other assays above

Cc1oc2c(NC(=O)c3c(Cl)cccc3Cl)cccc2c1C(C)(C)O
active: [2] 31.6 µM | [4] 62.1 µM | [5] 31.5 µM | [6] 57.3 µM | [7] 38.2 µM | [8] 68.7 µM | [10] 34.4 µM | [11] 79.6 µM | [13] 52.8 µM | [14] 85.7 µM | [15] 28.6 µM | [16] 50 µM | [17] 37.8 µM | [18] 66.2 µM | [19] 23.8 µM
inactive: [1] | [3] | [9] | [12]

— PubChem BioAssay (EPA / NIEHS)
